Residue numbers refer to the chain shown, from its start.
What was measured:
Test in all cases: yeast three-hybrid, YBZ-1, SC-Leu-His + 0.5 mM 3-AT, 4 days
Settings in all cases: tags: N-Gal4 AD-HA kept; label: inside an RPR1-promoter hybrid RNA with tandem MS2 sites; ssRNA
PUM1 PUF domain R2-PYE = PUM1 PUF domain R2-PYE (Homo sapiens, UniProt Q14671 828-1176, N899P;Q903E)
Procedure, shortened: (§1)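 Repeat regions from input (SC-Leu) and selection (SC-Leu-His + 0.5 mM 3-AT) plates were PCR-amplified and Illumina-sequenced after four days of growth. The cells were strain YBZ-1 with a LexA–MS2 coat fusion and a HIS3 reporter, co-expressing Pumilio-1 PUF domain libraries and matching RNA elements from a centromeric plasmid. The interaction score is the log change in variant frequency from input to selection, taken in log2 with a pseudocount of 1 for absent variants.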

PUM1 PUF domain R5-KSG = PUM1 PUF domain R5-KSG (Homo sapiens, UniProt Q14671 828-1176, C1007K;R1008S;Q1011G)
Procedure, shortened: as §1

PUM1 PUF domain R6-QHR = target: T1, PUM1 PUF domain R6-QHR (Homo sapiens, UniProt Q14671 828-1176, N1043Q;Y1044H;Q1047R)
T1 sequence: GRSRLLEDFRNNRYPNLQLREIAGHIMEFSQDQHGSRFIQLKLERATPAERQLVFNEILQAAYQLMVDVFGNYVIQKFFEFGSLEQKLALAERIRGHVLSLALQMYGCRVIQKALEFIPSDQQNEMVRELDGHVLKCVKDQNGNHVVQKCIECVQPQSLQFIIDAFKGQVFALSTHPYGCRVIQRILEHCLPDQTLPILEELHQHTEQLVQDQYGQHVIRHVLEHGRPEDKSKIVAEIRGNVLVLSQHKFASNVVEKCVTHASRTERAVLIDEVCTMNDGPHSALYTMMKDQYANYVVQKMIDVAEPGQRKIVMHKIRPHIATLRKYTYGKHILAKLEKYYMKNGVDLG
Procedure, shortened: as §1

PUM1 PUF domain R6-FWK = target: T2, PUM1 PUF domain R6-FWK (Homo sapiens, UniProt Q14671 828-1176, N1043F;Y1044W;Q1047K)
T2 sequence: T1 sequence with Q216F, H217W, R220K
Procedure, shortened: as §1

PUM1 PUF domain R6-QWR = target: T3, PUM1 PUF domain R6-QWR (Homo sapiens, UniProt Q14671 828-1176, N1043Q;Y1044W;Q1047R)
T3 sequence: T1 sequence with H217W
Procedure, shortened: as §1

PUM1 PUF domain R8-KRS = PUM1 PUF domain R8-KRS (Homo sapiens, UniProt Q14671 828-1176, N1122K;Y1123R;Q1126S)
Procedure, shortened: as §1

PUM1 PUF domain R7-RWP = PUM1 PUF domain R7-RWP (Homo sapiens, UniProt Q14671 828-1176, S1079R;N1080W;E1083P)
Procedure, shortened: as §1

Question: With “GGCUAGAACUAGUGGAUCCCCCGGCGCCCGGCGGCUCGAGCCCGGGUAAGUGUAAAAAGUCUGCAUGCCGCCGGGCGCCAUGCCUGCAGGUCGACUCUAGAAAACAUG” as the sequence, how does the binding signal (PUM1 PUF domain R2-PYE) read?
Answer: 5.7 log2 enrichment (interaction score)

Question: With “GGCUAGAACUAGUGGAUCCCCCGGCGCCCGGCGGCUCGAGCCCGGGUAAGUGUCAAUAGUCUGCAUGCCGCCGGGCGCCAUGCCUGCAGGUCGACUCUAGAAAACAUG” as the sequence, how does the binding signal (PUM1 PUF domain R5-KSG) read?
Answer: 3.24 log2 enrichment (interaction score)

Question: Which binding signal (PUM1 PUF domain R5-KSG) does the source give for “GGCUAGAACUAGUGGAUCCCCCGGCGCCCGGCGGCUCGAGCCCGGGUAAGUGUUAAUAGUCUGCAUGCCGCCGGGCGCCAUGCCUGCAGGUCGACUCUAGAAAACAUG” here?
Answer: 2.98 log2 enrichment (interaction score)

Question: Which results are given for “GGCUAGAACUAGUGGAUCCCCCGGCGCCCGGCGGCUCGAGCCCGGGUAAGUGUAAAUAGUCUGCAUGCCGCCGGGCGCCAUGCCUGCAGGUCGACUCUAGAAAACAUG”?
Answer: binding signal (PUM1 PUF domain R6-QHR): 6.41 log2 enrichment (interaction score); binding signal (PUM1 PUF domain R6-FWK): 2.07 log2 enrichment (interaction score); binding signal (PUM1 PUF domain R6-QWR): 2.53 log2 enrichment (interaction score); binding signal (PUM1 PUF domain R8-KRS): 1.29 log2 enrichment (interaction score)

Question: How did the binding signal (PUM1 PUF domain R7-RWP) turn out when “GGCUAGAACUAGUGGAUCCCCCGGCGCCCGGCGGCUCGAGCCCGGGUAAGUCUAAAUAGUCUGCAUGCCGCCGGGCGCCAUGCCUGCAGGUCGACUCUAGAAAACAUG” was run?
Answer: 4.98 log2 enrichment (interaction score)

Question: “GGCUAGAACUAGUGGAUCCCCCGGCGCCCGGCGGCUCGAGCCCGGGUAAGUGCAAAUAGUCUGCAUGCCGCCGGGCGCCAUGCCUGCAGGUCGACUCUAGAAAACAUG” was tested. Which binding signal (PUM1 PUF domain R6-QWR) did it give?
Answer: 2.4 log2 enrichment (interaction score)

Question: With “GGCUAGAACUAGUGGAUCCCCCGGCGCCCGGCGGCUCGAGCCCGGGUAAGCGUAAAUAGUCUGCAUGCCGCCGGGCGCCAUGCCUGCAGGUCGACUCUAGAAAACAUG” as the sequence, how does the binding signal (PUM1 PUF domain R8-KRS) read?
Answer: 3.28 log2 enrichment (interaction score)

— PMC8384837, “Expanding the binding specificity for RNA recognition by a PUF domain”
